# Results as given in PubChem BioAssay (Tox21).
# Results filed as inconclusive are left out. Entries that show only a call come without a potency. Activity calls are given as the source filed them. Unless noted, the call rests on the fitted dose curve.
# Key:
# [1] = Nuclear factor erythroid 2-related factor 2/antioxidant responsive element (Nrf2/ARE) small molecule agonists: qHTS cell viability counter screen in human keratinocytes (AID 1919968; active means well fitted curve in the direction sought with a large enough effect in the repeat runs; an effect the other way counts as inactive or inconclusive; further: nearly all actives have a fitted effect of over 55% in size; further: potency means the concentration at half of the fitted maximal effect)
# In short: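 Stably transfected HaCaT (KeratinoSens), 1,500/well. Test agents in DMSO were applied for 23 h, 37 C/5% CO2. CellTiter-Fluor was incubated 1 h before the fluorescence read.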
# [2] = Nuclear factor erythroid 2-related factor 2/antioxidant responsive element (Nrf2/ARE) small molecule agonists: luciferase reporter gene qHTS assay in human keratinocytes (AID 1919969); further: nearly all actives have a fitted effect of over 35% in size; further: potency means the concentration at half of the fitted maximal effect
# [3] = biological target: Gonadotropin-releasing hormone receptor (Homo sapiens) (UniProt P30968); test: Human gonadotropin-releasing hormone receptor (GnRHR) small molecule agonists, calcium flux assay in GnRHR-HEK293 cells (AID 1920063); further: nearly all actives have a fitted effect of over 35% in size
# Chain of Gonadotropin-releasing hormone receptor (Homo sapiens) (P30968 whole entry, looked up): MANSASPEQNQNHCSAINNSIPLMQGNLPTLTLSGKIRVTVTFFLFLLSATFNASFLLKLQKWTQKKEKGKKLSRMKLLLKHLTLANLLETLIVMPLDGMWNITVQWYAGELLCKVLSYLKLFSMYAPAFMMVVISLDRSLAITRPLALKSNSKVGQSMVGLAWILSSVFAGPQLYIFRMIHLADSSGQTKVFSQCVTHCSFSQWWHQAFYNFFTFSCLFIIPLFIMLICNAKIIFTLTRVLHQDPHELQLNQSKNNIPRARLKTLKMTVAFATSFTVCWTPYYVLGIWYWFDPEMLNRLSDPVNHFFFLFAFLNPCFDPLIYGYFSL
# In short: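 Stable human GnRHR HEK293 line. 18 h plating, then calcium dye for 1 h at 37 C. Agonist-mode compound addition from DMSO stocks; fluorescence monitored 3 min.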
# [4] = biological target: KiSS-1 receptor (Homo sapiens) (UniProt Q969F8); test: Human kisspeptin (KISS1R) small molecule agonists, calcium flux assay in KISS1R-HEK293 cells (AID 1920064; active means well fitted curve in the direction sought with a large enough effect in the repeat runs; an effect the other way counts as inactive or inconclusive)
# Chain of KiSS-1 receptor (Homo sapiens) (Q969F8 whole entry, looked up): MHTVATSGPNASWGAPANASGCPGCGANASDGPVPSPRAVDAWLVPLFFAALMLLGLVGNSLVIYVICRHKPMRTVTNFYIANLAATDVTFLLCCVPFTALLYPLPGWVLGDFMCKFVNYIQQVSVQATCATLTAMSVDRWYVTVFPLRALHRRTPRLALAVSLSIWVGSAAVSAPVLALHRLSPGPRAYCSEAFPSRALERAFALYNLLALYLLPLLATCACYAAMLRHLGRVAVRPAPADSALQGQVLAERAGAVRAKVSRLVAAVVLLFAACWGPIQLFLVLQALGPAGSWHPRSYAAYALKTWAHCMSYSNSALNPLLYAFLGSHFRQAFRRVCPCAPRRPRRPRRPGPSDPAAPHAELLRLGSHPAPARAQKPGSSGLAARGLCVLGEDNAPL
# In short: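 After overnight (18 h) culture at 37 C/5% CO2, human KISS1R-HEK293 cells received calcium dye for 1 h, then test compound; emission at 540 nm (excitation 480 nm) was tracked for 3 min.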
# [5] = G protein-coupled receptor (GPCR) small molecule agonists, calcium flux assay: HEK293 wild type cell line counter screen (AID 1920065)
# In short: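 Following 18 h incubation at 37 C/5% CO2, plates got calcium dye for 1 h; compounds, ATP or DMSO were then pinned in and fluorescence followed kinetically (480/540 nm).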
# [6] = p53 small molecule agonists, cell-based qHTS assay with human liver microsomes (AID 1963577);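 further: p53 response element beta-lactamase reporter cells with liver microsomes plus NADPH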
# In short: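 16 h, 37 C exposure of p53RE-bla cells to compounds with human liver microsomes and NADPH (0.5 mg/mL final each); detection via LiveBLAzer mixture, 2 h dark at room temperature.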
# [7] = p53 small molecule agonists, cell-based qHTS assay with rat liver microsomes (AID 1963578)
# In short: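 With rat liver microsomes and NADPH present (0.5 mg/mL final each), p53RE-bla cells are treated with compound for 16 h at 37 C. LiveBLAzer detection mixture is then applied for 2 h at room temperature in the dark.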
# [8] = p53 small molecule agonists, cell-based qHTS assay with rat liver microsomes: qHTS cell viability counter screen (AID 1963580); further: nearly all actives have a fitted effect of over 45% in size
# In short: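 After the beta-lactamase ratio was read, CellTiter-Glo was added to the same wells and luminescence measured at 30 min; cells had been treated 16 h at 37 C with compounds, rat liver microsomes and NADPH (0.5 mg/mL final each).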
# [9] = p53 small molecule agonists, cell-based qHTS assay: qHTS cell viability counter screen (AID 1963581); further: nearly all actives have a fitted effect of over 45% in size
# In short: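 qHTS counter screen: 16 h compound exposure at 37 C of p53RE-bla HCT-116 cells (4,000 per well, seeded 5 h prior), cell viability by ATP luminescence.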
# [10] = p53 small molecule agonists, cell-based qHTS assay (AID 1963582; active means well fitted activation curve with a large enough effect in the signal ratio in the repeat runs, not every such curve was filed as active; the % refers to the signal ratio)
# In short: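 Measured: fluorescence from cleaved LiveBLAzer substrate. System: p53RE-bla cells, 16 h compound treatment at 37 C, 2 h substrate step at room temperature.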
# [11] = biological target: 5-hydroxytryptamine receptor 2A (Homo sapiens) (UniProt P28223); test: 5-hydroxytryptamine receptor 2A (HTR2A) small molecule antagonists, cell-based qHTS assay (AID 1963586); further: nearly all actives have a fitted effect of over 45% in size
# Chain of 5-hydroxytryptamine receptor 2A (Homo sapiens) (P28223 whole entry, looked up): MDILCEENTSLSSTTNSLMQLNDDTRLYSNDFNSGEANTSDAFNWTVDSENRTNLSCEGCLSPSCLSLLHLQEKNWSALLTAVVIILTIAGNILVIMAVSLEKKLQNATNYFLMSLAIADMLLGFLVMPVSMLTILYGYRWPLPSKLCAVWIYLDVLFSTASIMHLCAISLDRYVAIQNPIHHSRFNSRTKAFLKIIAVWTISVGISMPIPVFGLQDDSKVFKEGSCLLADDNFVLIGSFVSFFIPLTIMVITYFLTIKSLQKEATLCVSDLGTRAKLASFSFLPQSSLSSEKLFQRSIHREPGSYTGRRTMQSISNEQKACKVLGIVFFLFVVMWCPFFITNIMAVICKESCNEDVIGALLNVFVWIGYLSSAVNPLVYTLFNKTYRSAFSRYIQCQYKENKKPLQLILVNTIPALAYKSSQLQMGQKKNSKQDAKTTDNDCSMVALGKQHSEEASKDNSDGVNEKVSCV
# In short: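 CHO cells stably expressing human HTR2A were plated for 18 h at 37 C, then loaded with calcium dye for 1 h. Compounds were preincubated 5 min at room temperature before DOI (4 nM solution) was added. Kinetic fluorescence was read for 3 min.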
# [12] = biological target: 5-hydroxytryptamine receptor 2A (Homo sapiens) (UniProt P28223); test: 5-hydroxytryptamine receptor 2A (HTR2A) small molecule agonists, cell-based qHTS assay (AID 1963587); further: nearly all actives have a fitted effect of over 30% in size
# In short: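 CHO cells stably expressing human HTR2A, plated 18 h, loaded with calcium dye 1 h at 37 C. Agonist mode: compounds added and intracellular calcium fluorescence recorded kinetically for 2 min at 1 sec intervals.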
# [13] = biological target: Muscarinic acetylcholine receptor M1 (Homo sapiens) (UniProt P11229); test: Cholinergic receptor muscarinic 1 (CHRM1) small molecule antagonists, cell-based qHTS assay (AID 1963588); further: nearly all actives have a fitted effect of over 40% in size
# Chain of Muscarinic acetylcholine receptor M1 (Homo sapiens) (P11229 whole entry, looked up): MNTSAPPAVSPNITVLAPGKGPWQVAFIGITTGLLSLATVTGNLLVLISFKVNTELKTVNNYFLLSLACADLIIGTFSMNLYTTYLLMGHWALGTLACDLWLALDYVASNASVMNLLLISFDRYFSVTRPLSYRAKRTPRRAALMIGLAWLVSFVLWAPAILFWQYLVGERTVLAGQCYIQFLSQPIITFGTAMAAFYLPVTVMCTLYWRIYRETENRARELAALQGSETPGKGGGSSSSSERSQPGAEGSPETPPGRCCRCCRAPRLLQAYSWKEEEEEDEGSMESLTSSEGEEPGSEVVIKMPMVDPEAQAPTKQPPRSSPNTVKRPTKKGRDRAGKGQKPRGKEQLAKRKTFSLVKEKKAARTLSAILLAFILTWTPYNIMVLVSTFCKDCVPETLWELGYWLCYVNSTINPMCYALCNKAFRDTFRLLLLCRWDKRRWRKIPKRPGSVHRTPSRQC
# In short: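 Compounds were tested at 15 concentrations in three independent runs. Dye-loaded CHRM1-CHO cells were exposed 5 min at room temperature before stimulation by acetylcholine added at 50nM. Intracellular calcium was read kinetically on FDSS for 3 min.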
# [14] = biological target: Muscarinic acetylcholine receptor M1 (Homo sapiens) (UniProt P11229); test: Cholinergic receptor muscarinic 1 (CHRM1) small molecule agonists, cell-based qHTS assay (AID 1963589); further: nearly all actives have a fitted effect of over 35% in size
# In short: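 Kinetic fluorescence (1 s intervals) of calcium-sensitive dye in human M1 CHO cells after compound addition; cells pre-incubated 18 h at 37 C/5% CO2 and dye-loaded 1 h.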
# [15] = cAMP Responsive Elements (CRE) small molecule agonists, cell-based qHTS assay (AID 1963590)
# In short: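 Test agents in DMSO were incubated 3 h at 37 C/5% CO2 with CRE-bla HEK 293T cells seeded 18 h earlier; LiveBLAzer B/G FRET substrate was added and read after 2 h at room temperature.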
# [16] = cAMP Responsive Elements (CRE) small molecule antagonists, cell-based qHTS assay (AID 1963591; active means well fitted inhibition curve with a large enough effect in the signal ratio in the repeat runs, not every such curve was filed as active; the % refers to the signal ratio)
# In short: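 Reporter line CRE-bla HEK 293T in dialyzed-FBS DMEM; cells preincubated 18 h, treated 3 h with compound plus NKH477 (0.25 uM final); LiveBLAzer FRET, 2 h RT.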
# [17] = biological target: Beta-2 adrenergic receptor (Homo sapiens) (UniProt P07550); test: Adrenergic beta2 receptor (ADRB2) small molecule antagonists, cell-based qHTS assay (AID 1963592); further: nearly all actives have a fitted effect of over 50% in size; further: potency means the concentration at half of the fitted maximal effect
# Chain of Beta-2 adrenergic receptor (Homo sapiens) (P07550 whole entry, looked up): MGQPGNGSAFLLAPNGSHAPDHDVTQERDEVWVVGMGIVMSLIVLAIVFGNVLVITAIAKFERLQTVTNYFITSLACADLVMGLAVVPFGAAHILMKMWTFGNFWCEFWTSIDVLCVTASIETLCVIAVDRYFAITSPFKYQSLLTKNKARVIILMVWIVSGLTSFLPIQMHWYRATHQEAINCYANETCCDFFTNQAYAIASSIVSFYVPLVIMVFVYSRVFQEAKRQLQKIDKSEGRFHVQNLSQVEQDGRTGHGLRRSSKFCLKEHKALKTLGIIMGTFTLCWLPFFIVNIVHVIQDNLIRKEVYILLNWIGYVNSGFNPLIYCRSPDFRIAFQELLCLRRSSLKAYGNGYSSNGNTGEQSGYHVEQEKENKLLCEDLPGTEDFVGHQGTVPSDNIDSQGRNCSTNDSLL
# In short: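 Assay format: CHO-ADRB2 cells, 18-20hr seeding at 37C/5% CO2, then compound plus 1nM isoproterenol agonist mix for 0.5hr RT. Homogeneous time-resolved fluorescence cAMP detection after 1hr, expressed as 665/615 nm ratio.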
# [18] = biological target: D(2) dopamine receptor (Homo sapiens) (UniProt P14416); test: Dopamine D2 receptor (DRD2) small molecule agonists, cell-based qHTS assay (AID 1963594); further: nearly all actives have a fitted effect of over 35% in size
# Chain of D(2) dopamine receptor (Homo sapiens) (P14416 whole entry, looked up): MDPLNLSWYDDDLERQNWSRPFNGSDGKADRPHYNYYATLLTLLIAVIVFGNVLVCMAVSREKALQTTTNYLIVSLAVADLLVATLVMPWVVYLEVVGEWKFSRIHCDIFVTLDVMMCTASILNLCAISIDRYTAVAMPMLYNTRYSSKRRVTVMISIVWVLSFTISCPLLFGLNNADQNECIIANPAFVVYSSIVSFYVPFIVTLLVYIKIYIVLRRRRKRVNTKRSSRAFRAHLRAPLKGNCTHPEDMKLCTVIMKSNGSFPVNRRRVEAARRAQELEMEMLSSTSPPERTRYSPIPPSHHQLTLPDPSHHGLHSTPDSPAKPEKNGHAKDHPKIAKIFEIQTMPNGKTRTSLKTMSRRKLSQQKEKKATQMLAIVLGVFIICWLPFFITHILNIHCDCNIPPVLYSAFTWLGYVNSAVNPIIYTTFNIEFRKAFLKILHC
# In short: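 HEK293 cells stably expressing human DRD2, pre-treated with PDE inhibitor Ro20-1724 (0.1 mM final) and compound 10 min at room temperature, then stimulated with NKH477 (200nM […]) for 30 min. cAMP read by HTRF (665/620 nm).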
# [19] = biological target: D(2) dopamine receptor (Homo sapiens) (UniProt P14416); test: Dopamine D2 receptor (DRD2) small molecule antagonists, cell-based qHTS assay (AID 1963595; active means well fitted inhibition curve with a large enough effect in the signal ratio in the repeat runs, with a control signal flat; the % refers to the signal ratio; further: potency means the concentration at half of the fitted maximal effect)
# In short: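 Antagonism was scored as restored cAMP in HEK293-DRD2 cells. These cells were stimulated with 200 nM NKH477 and 12 nM quinpirole for 30 min at room temperature, in the presence of 0.1 mM Ro20-1724.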
# [20] = p53 small molecule agonists, cell-based qHTS assay with human liver microsomes: qHTS cell viability counter screen (AID 1963579); further: nearly all actives have a fitted effect of over 45% in size
# In short: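 In this multiplexed counter screen, the reporter plates were subsequently treated with CellTiter-Glo so that cell viability, reflected by luminescence, could be recorded for p53RE-bla cells dosed 16 h with compounds under microsomal activation (HLM and NADPH).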
Structure (SMILES),Potency [1],Potency [2],Potency [3],outcome [4],outcome [5],Potency [6],Potency [7],Potency [8],Potency [9],Potency [10],Potency [11],Potency [12],Potency [13],Potency [14],Potency [15],Potency [16],Potency [17],Potency [18],Potency [19],Potency [20]
O=C(O)c1cc(C(=O)O)c(C(=O)O)cc1C(=O)O,inactive,inactive,inactive,inactive,inactive,inactive,inactive,inactive,inactive,inactive,inactive,inactive,inactive,inactive,inactive,inactive,inactive,inactive,inactive,
CN(C)C(=O)C1(N2CCCCC2)CCN(CC[C@@]2(c3ccc(Cl)c(Cl)c3)CN(C(=O)c3ccccc3)CCO2)CC1,22.7 µM (active),inactive,inactive,inactive,inactive,inactive,inactive,,,,,inactive,,inactive,,,inactive,,64.1 µM (active),inactive
CCOc1cc(OCC)c(C(C)=O)cc1OCC,inactive,inactive,inactive,inactive,inactive,inactive,inactive,,,,inactive,inactive,inactive,inactive,,,inactive,inactive,inactive,inactive
CCCCCCCCCCCCCCCCOP(=O)([O-])OCC[N+](C)(C)C,inactive,inactive,inactive,inactive,inactive,inactive,inactive,inactive,inactive,inactive,inactive,inactive,,inactive,inactive,inactive,inactive,inactive,inactive,
O=C(O)CCSCCC(=O)O,inactive,inactive,inactive,inactive,inactive,inactive,inactive,inactive,inactive,inactive,inactive,inactive,,inactive,inactive,inactive,,inactive,inactive,
CC(=O)CCc1ccc(O)cc1,inactive,inactive,inactive,inactive,inactive,inactive,inactive,inactive,inactive,inactive,inactive,inactive,inactive,inactive,inactive,,inactive,inactive,inactive,
CCOCCn1c(C2CCN(CCc3ccc(C(C)(C)C(=O)O)cc3)CC2)nc2ccccc21,inactive,inactive,inactive,inactive,inactive,inactive,inactive,inactive,inactive,inactive,inactive,,,inactive,inactive,inactive,inactive,inactive,inactive,
CC(C)=CCC[C@H](C)CCO,inactive,inactive,inactive,inactive,inactive,inactive,inactive,inactive,inactive,inactive,inactive,inactive,inactive,inactive,inactive,inactive,inactive,inactive,inactive,
CC(C)[N+](C)(C)CC(O)COc1cccc2ccccc12 (stereo unspecified),inactive,inactive,inactive,inactive,inactive,inactive,inactive,inactive,inactive,inactive,inactive,inactive,inactive,inactive,,inactive,15 µM (active),,inactive,
COc1cc(O)cc(O)c1,inactive,inactive,inactive,inactive,inactive,inactive,inactive,inactive,inactive,inactive,inactive,inactive,inactive,inactive,inactive,inactive,,inactive,,
O=[N+]([O-])c1ccc(/C=N\O)o1,inactive,23.7 µM (active),inactive,inactive,inactive,inactive,inactive,inactive,inactive,inactive,inactive,inactive,inactive,inactive,inactive,inactive,,inactive,inactive,
CCOC(=O)Cn1c(=O)sc2cccc(Cl)c21,inactive,inactive,inactive,inactive,inactive,inactive,inactive,inactive,inactive,inactive,inactive,inactive,inactive,inactive,inactive,,inactive,inactive,inactive,
Cc1c(N=C=O)cccc1N=C=O,inactive,inactive,inactive,inactive,inactive,inactive,inactive,inactive,inactive,inactive,inactive,inactive,inactive,inactive,inactive,inactive,inactive,inactive,,
CC(C)(C)c1ccccc1,inactive,inactive,inactive,inactive,inactive,inactive,inactive,inactive,inactive,inactive,inactive,inactive,inactive,inactive,inactive,,inactive,inactive,inactive,
